Laboratory results published in PubChem BioAssay.
A number with no mark means an inactive call. For some assays here: Measured potencies and affinities stand elsewhere. Activity calls are given as the source filed them. Unless noted, no rule for the calls is given here.

What was measured:
[1] = antimalarial activity against Dd2 strain (AID 2302;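 active = growth inhibition above 50% at the single 2 µM test dose, taken to imply half-maximal potency below 2 µM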;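 also: 0% = DMSO untreated growth and 100% = chloroquine plus artemisinin killed control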); details: P. falciparum Dd2 in RBCs, LDH growth readout, 72 h; at 2 µM; active compounds read high
[2] = human hepatoma cell viability loss – ATP luminescence, cytotoxicity control for P. falciparum antimalarial project, primary screen (AID 2303;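 active = inhibition above 50%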;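 also: 0% = DMSO wells and 100% = digitonin-killed cells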); details: HepG2 viability, 24-48 h, at 10 µM, active compounds read high
[3] = biological target: L-lactate dehydrogenase (Plasmodium falciparum (isolate CDC / Honduras)) (UniProt Q27743); experiment: PfLDH activity inhibition – cell lysate, 3D7 strain, counter-screen for P. falciparum growth inhibition project (AID 2304);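 also: 0% = vehicle and 100% = reference inhibitor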; details: P. falciparum 3D7 crude extract, LDH APAD/NBT absorbance; at 2 µM; active compounds read high
[4] = inhibition of 3D7 malaria parasite growth – strain 3D7 (AID 2306);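 also: 0% = DMSO wells and 100% = chloroquine plus artemisinin control wells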; details: P. falciparum 3D7 erythrocytic growth, LDH absorbance, 72 h; at 2 µM; active compounds read high
[5] = biological target: Calcium-dependent protein kinase 1 (Plasmodium falciparum (isolate 3D7)) (UniProt P62344); experiment: PfCDPK1 kinase inhibitors, biochemical, TCAMS library (AID 1159585; cut-off not given, nearly all actives have IC50 up to about 0.98 µM;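 also: inhibitors leave more ATP so luminescence rises with inhibition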); details: recombinant PfCDPK1, Kinase-Glo ATP depletion luminescence
[6] = biological target: Plasmodium falciparum protein kinase 6 (PK6, PF3D7_1337100) (UniProt Q8IDW1); experiment: PfPK6 kinase inhibitors, biochemical, TCAMS library (AID 1159586); details: recombinant PfPK6, Kinase-Glo ATP depletion luminescence
[7] = biological target: Protein kinase 7 (PK7), Plasmodium falciparum 3D7 (PF3D7_0213400) (UniProt Q7YTF7); experiment: inhibition of Plasmodium PK7 catalytic activity – biochemical, TCAMS antimalarial set, Kinase-Glo luminescence (AID 1159587); details: recombinant PfPK7, Kinase-Glo ATP depletion luminescence
[8] = biological target: Calcium-dependent protein kinase 4 (Plasmodium falciparum (isolate 3D7)) (UniProt Q8IBS5); experiment: PfCDPK4 kinase inhibitors, biochemical, TCAMS library (AID 1159588; cut-off not given, nearly all actives have IC50 up to about 0.91 µM); details: recombinant PfCDPK4, Kinase-Glo ATP depletion luminescence
Sequence of Calcium-dependent protein kinase 4 (Plasmodium falciparum (isolate 3D7)) (Q8IBS5 whole entry, looked up): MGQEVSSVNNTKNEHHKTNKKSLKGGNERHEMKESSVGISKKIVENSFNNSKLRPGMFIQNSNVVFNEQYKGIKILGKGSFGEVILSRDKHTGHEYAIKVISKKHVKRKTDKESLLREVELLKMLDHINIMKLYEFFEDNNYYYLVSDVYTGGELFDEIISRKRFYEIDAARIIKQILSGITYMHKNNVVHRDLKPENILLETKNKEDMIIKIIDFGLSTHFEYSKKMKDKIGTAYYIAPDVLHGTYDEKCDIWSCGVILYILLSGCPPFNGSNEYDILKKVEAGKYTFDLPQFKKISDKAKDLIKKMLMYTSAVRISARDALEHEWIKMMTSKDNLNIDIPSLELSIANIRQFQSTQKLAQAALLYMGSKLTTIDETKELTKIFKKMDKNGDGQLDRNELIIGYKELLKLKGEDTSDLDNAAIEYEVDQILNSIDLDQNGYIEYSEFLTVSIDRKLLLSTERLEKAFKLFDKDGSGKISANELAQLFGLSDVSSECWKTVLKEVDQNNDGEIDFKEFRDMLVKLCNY

Sequence of Calcium-dependent protein kinase 1 (Plasmodium falciparum (isolate 3D7)) (P62344 whole entry, looked up): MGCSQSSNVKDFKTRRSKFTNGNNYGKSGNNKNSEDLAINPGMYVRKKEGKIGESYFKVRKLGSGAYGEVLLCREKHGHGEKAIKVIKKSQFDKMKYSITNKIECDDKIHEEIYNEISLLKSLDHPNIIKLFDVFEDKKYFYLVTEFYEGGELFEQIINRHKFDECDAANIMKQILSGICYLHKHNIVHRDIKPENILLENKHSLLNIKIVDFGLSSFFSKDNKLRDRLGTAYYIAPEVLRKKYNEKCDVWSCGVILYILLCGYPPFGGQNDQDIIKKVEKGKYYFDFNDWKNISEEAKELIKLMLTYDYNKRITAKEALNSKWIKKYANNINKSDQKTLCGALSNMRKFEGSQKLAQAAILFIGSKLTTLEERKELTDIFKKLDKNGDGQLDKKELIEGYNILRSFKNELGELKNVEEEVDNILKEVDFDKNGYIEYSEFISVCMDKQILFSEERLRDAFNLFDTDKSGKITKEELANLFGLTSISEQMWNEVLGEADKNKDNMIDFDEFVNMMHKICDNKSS
Sequence of Protein kinase 7 (PK7), Plasmodium falciparum 3D7 (PF3D7_0213400) (Q7YTF7 1-343): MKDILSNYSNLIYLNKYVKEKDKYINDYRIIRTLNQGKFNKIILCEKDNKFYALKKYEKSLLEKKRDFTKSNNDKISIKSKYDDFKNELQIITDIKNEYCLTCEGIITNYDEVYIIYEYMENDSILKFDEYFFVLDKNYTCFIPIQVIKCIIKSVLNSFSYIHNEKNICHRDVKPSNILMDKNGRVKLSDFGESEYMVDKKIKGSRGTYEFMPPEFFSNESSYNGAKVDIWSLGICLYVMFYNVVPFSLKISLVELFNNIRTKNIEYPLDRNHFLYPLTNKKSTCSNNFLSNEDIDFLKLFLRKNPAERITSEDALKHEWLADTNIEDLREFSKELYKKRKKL
Sequence of L-lactate dehydrogenase (Plasmodium falciparum (isolate CDC / Honduras)) (Q27743 whole entry, looked up): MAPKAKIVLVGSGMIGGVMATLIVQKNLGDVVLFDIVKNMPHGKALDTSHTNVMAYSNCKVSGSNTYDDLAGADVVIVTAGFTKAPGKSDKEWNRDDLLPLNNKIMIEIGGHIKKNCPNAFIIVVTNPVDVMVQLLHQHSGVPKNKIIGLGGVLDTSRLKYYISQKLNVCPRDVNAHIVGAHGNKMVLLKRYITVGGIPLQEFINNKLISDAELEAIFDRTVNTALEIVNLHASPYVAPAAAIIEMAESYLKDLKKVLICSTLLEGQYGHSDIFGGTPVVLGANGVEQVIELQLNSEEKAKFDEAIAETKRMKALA
Sequence of Plasmodium falciparum protein kinase 6 (PK6, PF3D7_1337100) (Q8IDW1 1-305): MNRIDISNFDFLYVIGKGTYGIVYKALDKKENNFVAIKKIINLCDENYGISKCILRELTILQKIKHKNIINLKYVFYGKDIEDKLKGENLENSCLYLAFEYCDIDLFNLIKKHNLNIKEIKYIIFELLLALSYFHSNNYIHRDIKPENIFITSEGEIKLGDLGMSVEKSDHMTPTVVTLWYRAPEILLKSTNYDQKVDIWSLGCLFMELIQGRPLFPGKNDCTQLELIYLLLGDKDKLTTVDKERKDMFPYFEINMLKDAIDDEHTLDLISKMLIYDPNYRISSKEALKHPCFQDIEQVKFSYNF

Row | Compound | growth inhibition [1] | inhibition [2] | inhibition [3] [%] | growth inhibition [4] | outcome [5] | outcome [6] | outcome [7] | outcome [8]
1 | N#Cc1ccc(C(=O)Nc2cc(-c3cccc(O)c3)cc3[nH]ncc23)cc1 | 79% (active) | 15% | -1 | 90% (active) | inactive | inactive | inactive | –
2 | CC(C)C(=O)NC(NC(=S)Nc1ccc(Br)cc1)C(Cl)(Cl)Cl (configuration not stated) | – | -5% | 3 | 93% (active) | inactive | inactive | inactive | inactive
3 | NS(=O)(=O)c1cccc(N=Cc2c(O)[nH]c3ccc(S(=O)(=O)Cc4c(Cl)cccc4Cl)cc23)c1 | 99% (active) | 1% | 4 | 92% (active) | inactive | inactive | inactive | –
4 | Fc1ccccc1C=NNc1ccnc2cc(Cl)ccc12 | – | – | -2 | – | inactive | inactive | inactive | inactive
5 | CN(c1ccc(NC(=O)Nc2cccc(Cl)c2)cc1)c1ccnc(N)n1 | 40% | 75% (active) | -1 | 100% (active) | inactive | – | inactive | inactive
6 | COc1cccc(-c2nc(Nc3ccncc3)c3ncn(C)c3n2)c1 | – | 14% | -1 | 94% (active) | inactive | inactive | inactive | inactive
7 | CN(C)Cc1cccc(-c2ccc(NC(=O)c3ccc4c(=O)n(Cc5cnn(C)c5)cnc4c3)cc2)c1 | – | 12% | 2 | 80% (active) | inactive | inactive | inactive | inactive
8 | COc1cc(Nc2nccc(-c3c(-c4cccc(NC(=O)c5c(F)cccc5F)c4)nn4ncccc34)n2)cc(OC)c1OC | 97% (active) | 96% (active) | 1 | 98% (active) | inactive | inactive | inactive | –
9 | C=CC(C)C1OC(=O)c2cc(OC)cc(OC)c21 (configuration not stated) | – | 100% (active) | -4 | 100% (active) | inactive | inactive | inactive | inactive
10 | CCc1cc2c3c(N)nc(N)nc3ccc2n1C(C)(C)C | – | – | -11 | 99% (active) | inactive | inactive | inactive | inactive
11 | Cn1cccc1C(=O)Nc1cccc(-c2nn3ccccc3c2-c2ccnc(Nc3ccc4c(c3)OCCO4)n2)c1 | 27% | 12% | 4 | 95% (active) | inactive | inactive | inactive | –
12 | Brc1ccsc1-c1nc(NC2CCN(Cc3ccccc3)CC2)no1 | – | 0% | -2 | 80% (active) | inactive | inactive | inactive | inactive
13 | Cc1ccc(Cn2ccc3c4c(N)nc(N)nc4ccc32)cc1 | – | – | -6 | 99% (active) | inactive | inactive | inactive | inactive
14 | O=C(O)c1ccc(-c2cnc3ccc(NC4CCC(O)CC4)nn23)cc1 (configuration not stated) | 90% (active) | 9% | 3 | 98% (active) | inactive | inactive | – | inactive
15 | CCN(CC)CCCC(C)Nc1nc(C=Cc2ccc(Br)cc2)nc2cc(Cl)ccc12 (configuration not stated) | – | – | -6 | – | inactive | inactive | inactive | inactive
16 | CCS(=O)(=O)c1ccc(OC)c(Nc2nccc(-c3c(-c4cccc(NC(=O)c5c(F)cccc5F)c4)nn4ncccc34)n2)c1 | 88% (active) | 27% | -5 | 87% (active) | inactive | inactive | inactive | –
17 | Clc1ccc(C=NNc2ccnc3cc(Cl)ccc23)cc1 | – | – | -3 | – | inactive | inactive | inactive | inactive
18 | CC(C)Cc1csc(NC(=O)C=Cc2ccco2)c1C(=O)O | – | 4% | -2 | 82% (active) | inactive | inactive | inactive | inactive
19 | Cc1[nH]nc2ccc(-c3cc(OC[C@@H](N)Cc4ccccc4)cnc3-c3cc4ccccc4s3)cc12 | 68% (active) | 41% | -3 | 99% (active) | inactive | inactive | inactive | –
20 | O=C(Cc1ccc(Nc2nccc(Nc3cccc4[nH]ncc34)n2)cc1)Nc1ccc(C(F)(F)F)cc1 | 69% (active) | 12% | -6 | 100% (active) | inactive | – | inactive | inactive
21 | Cc1cccc(Cn2ccc3c(N)nc(N)nc32)c1 | – | – | 5 | 82% (active) | inactive | inactive | inactive | inactive
22 | CCn1c(-c2nonc2N)nc2c(-c3cc4ccccc4s3)ncc(C(=O)N3CCC(N)C3)c21 (configuration not stated) | 66% (active) | 99% (active) | 5 | 98% (active) | inactive | inactive | inactive | –
23 | COc1ccc(NC(=O)c2ccc(-c3cccc(OCc4ccccc4)c3)cc2)cc1N1CCN(C)CC1 | – | 29% | -1 | 85% (active) | inactive | inactive | inactive | inactive
